Assay results reported in the supplement of paper PMC9334596.
Values joined by “and” are separate entries in the source; they are usually repeats but may differ in a detail not shown here. Equal values may be shown once. Over roughly 5,300 compounds, “PER2::LUC luminescence relative to vehicle control” has its median near 0.96; the highest 2% begin near 1.3. What follows is part of a selection rich in the highest values, with near analogues and random picks from the rest.

Test system: mPer2Luc MEF
Test: PER2::LUC luminescence relative to vehicle control (fold of vehicle); higher = higher PER2::LUC reporter signal
Conditions: 10 µM
How it was run: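 Compounds from commercial libraries were added at 10 μM to 384-well plates seeded 48 h earlier with ~3000 mPer2Luc mouse embryonic fibroblasts per well. The cells were kept in DMEM with 10% FBS at 37 °C and 5% CO2. Luminescence was read with ONE-Glo 24 h and 30 h after treatment, then an alamarBlue viability assay was run. Values are PER2::LUC luminescence relative to vehicle control, as fold change.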

Structure (SMILES)	PER2::LUC luminescence (time after treatment 24 h)	PER2::LUC luminescence (time after treatment 30 h)
CCN1CCN(Cc2ccc(NC(=O)c3ccc(C)c(/C=C/c4cnc5[nH]ccc5c4OC)c3)cc2C(F)(F)F)CC1	0.349	0.394
Cc1cccc(Oc2nc3c(C)cccn3c(=O)c2C=C(C#N)c2nc3ccccc3s2)c1	1	1.04
COc1cc(O)c2c(=O)cc(-c3ccc(O)cc3)oc2c1	1.21	1.32
COc1cc(NC(=O)c2ccccn2)ccc1Cl	1.13	1.38
CC(C)C[C@H](NC(=O)[C@H](CCC(N)=O)NC(=O)[C@H](CCCCN)NC(=O)[C@H](CCC(N)=O)NC(=O)[C@@H](N)CCC(=O)O)C(=O)N[C@@H](CCC(N)=O)C(=O)O	1.03	0.938
COc1ccc(CCN2CN=C(SCc3ccc(Cl)cc3)NC2)cc1OC	0.912	0.83
COc1ccc([C@@H](C)C(=O)c2ccc(O)cc2O)cc1	1.1	1.08
C[n+]1cc(NC(=O)c2cccc(C(=O)Nc3cc4ccccc4[n+](C)c3)n2)cc2ccccc21	0.697	0.604
COc1ccc2c(=O)c(CC(=O)O)coc2c1	0.908	0.978
C[C@@H]1C[C@H]2[C@@H]3C[C@H](F)C4=CC(=O)C(Cl)=C[C@]4(C)[C@@]3(F)[C@@H](O)C[C@]2(C)[C@@]1(O)C(=O)CO	0.765	0.857
O=c1c(O)c(-c2ccc(O)c(O)c2)oc2cc(O)cc(O)c12	0.939 and 0.842	0.934 and 1
CC(=O)O[C@H](CC(=O)O)C[N+](C)(C)C	1.03	0.967
NC(=O)c1ncn(C2OC(COP(=O)(O)O)C(O)C2O)c1N (stereo not drawn)	1.36	1.3
COc1cc(-c2oc3cc(O)ccc3c(=O)c2O)ccc1O	1.13	1.2
O=C1C[C@@H](c2ccccc2)Oc2cc(O)cc(O)c21	1.07	1.08
O=C1Nc2cc(Br)ccc2/C1=C1/Nc2ccccc2/C1=N\O	0.773	1.09
COc1ccc2c(=O)c(-c3ccc(O)cc3)coc2c1	1.39	1.62
CN(C)c1ccc2c(c1)OC(N)=C(C#N)C2c1cccc(C(F)(F)F)c1 (stereo not drawn)	1.04	1
COc1ccc2cc([C@H](C)C(=O)O)ccc2c1	0.987 and 1.09 and 0.7	0.972 and 0.822 and 0.852
CC1(C)S[C@@H]2[C@H](NC(=O)COc3ccccc3)C(=O)N2[C@H]1C(=O)O	1.09	1.56
O=C(/C=C/c1ccccc1)c1ccc(O)cc1O	1.21	1.43
c1ccc2c3c([nH]c2c1)[C@H]1[C@@H]2CC[C@@H]([C@@H]4CCCN[C@@H]42)N1CC3	1.23	1

Structure (SMILES)	PER2::LUC luminescence (time after treatment 24 h)	PER2::LUC luminescence (time after treatment 30 h)
COc1ccc(-c2coc3cc(O)cc(O)c3c2=O)cc1	1.83	1.97
CCN(CC)CCOc1ccc(Cc2ccccc2)cc1	0.811	0.893
O=C(/C=C/c1ccc(O)c(O)c1)c1ccc(O)cc1O	1.04	1.13
COc1cccc(-c2cc(=O)c3ccc(OC)cc3o2)c1	0.879	0.955
CCOc1ccc(C(=O)c2ccc(O)c(O)c2O)cc1	0.963	1.08
CCC[C@@H]1C[C@@H](C(=O)N[C@@H]([C@H]2O[C@H](SC)[C@H](O)[C@@H](O)[C@H]2O)[C@H](C)Cl)N(C)C1	1.08	1.93
Cn1nnnc1SCC1=C(C(=O)O)N2C(=O)[C@@H](NC(=O)C(OC=O)c3ccccc3)[C@H]2SC1 (stereo partly drawn)	0.605	0.705
CC12CCc3occc3C1CCC13CC(=O)C(CCC12)C3 (stereo not drawn)	0.996	0.94
O=C(/C=C/c1ccc(O)c(O)c1)O[C@@H]1C[C@](O)(C(=O)O)C[C@@H](O)[C@H]1O	1.8	1.28
COc1cc(OC)c2c(OC)c(-c3ccc4c(c3)OCO4)c(=O)oc2c1	1.02	1.21
COc1cc(N2CCOCC2)ccc1Nc1ncc(F)c(Nc2ccccc2NS(C)(=O)=O)n1	0.771	0.673
CO[C@H]1[C@H](OC(=O)c2ccc(C)[nH]2)[C@H](O)[C@@H](Oc2ccc3c(O)c(NC(=O)c4c[nH]c(C(=O)Nc5c(O)c6ccc(O[C@H]7OC(C)(C)[C@@H](OC)[C@H](OC(=O)c8ccc(C)[nH]8)[C@@H]7O)c(C)c6oc5=O)c4C)c(=O)oc3c2C)OC1(C)C	1.1	1.13
CCC1=C[C@H]2CN(C1)Cc1c([nH]c3ccccc13)[C@@](C(=O)OC)(c1cc3c(cc1OC)N(C)[C@H]1[C@@](O)(C(=O)OC)[C@H](OC(C)=O)[C@]4(CC)C=CCN5CC[C@]31[C@@H]54)C2	0.279	0.324
C[N+](C)(C)C[C@H](O)CC(=O)O	0.959	0.919
C=CCCCCCCCCCCCC(O)CC(O)CO (stereo not drawn)	0.967	0.789
C[C@]12CC[C@@H]3c4ccc(O)cc4CC[C@H]3[C@@H]1C[C@H](O)[C@@H]2O	1.07	0.987
O=c1[nH]c2ccccc2c2ccccc12	1.19	0.972
O=c1cc(-c2ccccc2)oc2c(O)c(O)ccc12	0.582	0.632
CC(=O)OC1CCC2(C)C(=CCC3C2CCC2(C)C(C(C)CCCC(C)C)CCC32)C1 (stereo not drawn)	1.04	0.938
CC(=O)NN(Cc1ccc(N)cc1)c1ncnc2c1ncn2[C@@H]1O[C@H](CO)[C@@H](O)[C@H]1O	1.03	0.913
CO[C@H]1C[C@H](O[C@@H]2/C(C)=C/C[C@@H]3C[C@@H](C[C@]4(CC[C@H](C)[C@H](C5CCCCC5)O4)O3)OC(=O)[C@H]3C=C(C)/C(=N\O)[C@H]4OCC(=C/C=C/[C@@H]2C)[C@@]34O)O[C@@H](C)[C@@H]1O	0.989	0.929
CNC(=O)c1cc(Oc2ccc(NC(=O)c3cccc(C(F)(F)F)c3)cc2)ccn1	1.15	1.14
